Assay outcomes from PubChem.
A selection: hits, their analogues and other compounds. The true share with any hit is near 3.5%.
Autofluor counter – counter-screen for toxin protease inhibitors: compound fluorescence | compound autofluorescence counterscreen, microsphere flow cytometry; stronger effect = higher value | fluorescence intensity (no concentration beside the values) | actives 3.1% (n = 360,000) | AID 624483; in the data active = fluorescence intensity above about 16000; inconclusive = no clear call, values can overlap the other calls
BJeLR lethal – kills HRASV12-expressing BJeLR cells; inhibition, % (no concentration beside the values); BJeLR (HRASV12) viability, CellTiter-Glo ATP luminescence, 48 h; AID 1554; actives 0.17% (n = 300,000); in the data active = inhibition above about 50%; inconclusive = no clear call, values can overlap the other calls
Anthrax LF prot – anthrax lethal factor protease inhibition; inhibition, % at 10 µM; actives 0.12% (n = 360,000); AID 588501; multiplex microsphere protease cleavage assay, LF; P15917
BoNT F protease – inhibitors of Botulinum neurotoxin F light chain protease | inhibition, % at 10 µM | Multiplex microsphere protease cleavage assay, flow cytometry | AID 588497 | actives 0.22% (n = 360,000); in the data active = inhibition above about 35%, passing the limit was not always enough; inconclusive = no clear call, values can overlap the other calls
BoNT A protease – inhibitors of Botulinum neurotoxin A light chain protease; multiplex microsphere protease substrate cleavage, flow cytometry; inhibition, % at 10 µM; actives 0.17% (n = 360,000); AID 588499
Each line names hits and unclear results; the compound was inactive in the other large screens. Rule as the data show it, unless noted: active = inhibition above about 30%; inconclusive = no clear call, values can overlap the other calls; inactive = below that.

O=C(N/N=C/c1ccc(Cl)cc1Cl)Nc1ccccc1	Autofluor counter 20342 (no result: BJeLR lethal)
CS(=O)(=O)c1ccc(C(=O)OCC(=O)N(CCc2ccccc2)Cc2ccccc2)cc1	none
CCCCOC(=O)C1=C(C)Nc2nnnn2C1c1ccc(OC)c(OC)c1OC (stereo unspecified)	none
Cc1nc(Nc2ccc3c(c2)OCO3)c2oc3ccccc3c2n1	Autofluor counter 24138, BoNT A protease inconclusive
COc1cccc(CNC(=O)c2cc3c(c(-c4cccc(-c5cccc(C#N)c5)c4)n2)[C@H](CCO)N(S(=O)C(C)(C)C)C3)c1 (stereo partly specified)	none (no result: BJeLR lethal)
O=C(O)CCc1ccc(-c2cccs2)n1NC(=O)c1ccccc1Br	Autofluor counter 23254
CCCCC(CC)C(=O)NCCc1ccc(S(N)(=O)=O)cc1 (stereo unspecified)	Autofluor counter 23826
Cc1cc(Cl)c(S(=O)(=O)Nc2ccc3c(c2)OCO3)cc1OCC(N)=O	none
Cc1ccc(N2NC(C)(c3cccs3)NC2=S)cc1 (stereo unspecified)	none
CCN1CCN(CC(=O)c2c(C)n(C)c3ccc(OC)cc23)CC1	Autofluor counter inconclusive (no result: BJeLR lethal)
CCn1c(-c2nonc2NC(=O)c2ccccc2)nc2ccccc21	Autofluor counter 20786
COC(=O)n1c(=O)oc2cc(S(=O)(=O)N3CCCCC3)ccc21	Autofluor counter 21823, BoNT A protease inconclusive
CC(=O)Nc1nonc1-c1nc2ccccc2n1Cc1ccccc1	none
CCC(C(=O)Nc1cnccn1)c1ccccc1 (stereo unspecified)	Autofluor counter 24267
COc1ccc(CN2C(=O)CCCC2(C)c2nc3ccccc3[nH]2)cc1 (stereo unspecified)	none (no result: BJeLR lethal)
CCOC(=O)CCCCC(=O)c1[nH]c(=O)[nH]c1CSc1nc(-c2ccccc2)c(C#N)c(=O)[nH]1	none
O=c1nc(/C=C/c2cc([N+](=O)[O-])ccc2Cl)cc(C(F)(F)F)[nH]1	Autofluor counter 22027
CN(C)CCCNS(=O)(=O)c1cc(Cl)ccc1Cl	Autofluor counter 20853, BoNT A protease inconclusive
COc1ccc(-c2cc(C(=O)NC3CCCC3)no2)cc1OC	Autofluor counter 22323
CCC(C)NC(=O)c1cnn2c(C)c3c(nc12)CCCC3 (stereo unspecified)	none
CCn1c2c(c3cc(OCC(C)C)ccc31)CCCC2=O	none
COC(=O)CCC(=O)NNC(=O)c1ccc([N+](=O)[O-])cc1	none
COc1ccc2nc(NC(=O)CSc3nc(SC)ns3)sc2c1	none
O=C(Nc1ccc2c(c1)C(=O)N(CC1CCCO1)C2=O)c1ccc(Cl)c(Cl)c1 (stereo unspecified)	Autofluor counter 22241, BoNT A protease inconclusive
O=S(=O)(c1ccc(-c2cn3ccccc3n2)cc1)N1CCOCC1	Autofluor counter 22528
CSc1ccc(-c2nc(CSCC(=O)NC3CC3)c(C)o2)cc1	none
CC(=O)Nc1cc(C(=O)CSc2nnc(C3CC3)n2C2CC2)ccc1O	Autofluor counter inconclusive, BoNT F protease inconclusive (no result: BJeLR lethal)
CCN(CC)S(=O)(=O)c1ccc(S(=O)(=O)N(CC(=O)Nc2ccccc2)CC2CCCO2)cc1 (stereo unspecified)	Autofluor counter 17027
CCc1ccc(NC(=O)CSc2nc3cc(C(=O)OC)ccc3c(=O)n2Cc2ccco2)cc1	none
O=S(=O)(c1ccc(F)cc1)N1CCN(c2ccccn2)CC1	none
COc1cccc(C(=O)Oc2c(CN3CCOCC3)cc(Cl)c3cccnc23)c1	Autofluor counter 22802
CC1=Nc2ccccc2/C1=C\c1nc(-c2ccccc2)oc1O	none
NC(Cc1ccc(F)cc1)c1csc(Nc2ccc(C(=O)c3ccccc3)cc2)n1 (stereo unspecified)	none (no result: BJeLR lethal)
O=C(c1cccs1)N(Cc1cccc(Cl)c1)C1CCS(=O)(=O)C1 (stereo unspecified)	Autofluor counter 21176, BoNT A protease inconclusive
COCCNC(=O)C1(C)CCCN(Cc2cc3ccccc3o2)C1 (stereo unspecified)	none (no result: BJeLR lethal)
Cc1cccc(Cn2ncc(Cl)c(Cl)c2=O)c1	Autofluor counter 16414
CCn1c(=O)[nH]c2cc(C(=O)N3CCN(c4ccccc4)CC3)ccc2c1=O	Autofluor counter 22918, BoNT A protease inconclusive
CCOc1cc(C2NC(=O)NC(C)=C2C(=O)NCc2ccccc2)c(Cl)cc1O (stereo unspecified)	Autofluor counter 20868
CCN1/C(=C/C=C/C=C/C=C/c2sc3ccccc3[n+]2CC)Sc2ccccc21	BJeLR lethal 62.9
CCOc1c(Cl)cc(CNCC(C)C)cc1OC	Autofluor counter 24375, BoNT A protease inconclusive
CC1CCN(C(c2ccccc2)c2nnnn2C(C)(C)C)CC1 (stereo unspecified)	none
CCOc1ccc(C(=O)NCC(C)NC(=O)c2ccc(OCC)cc2)cc1 (stereo unspecified)	none
C=CCOc1ccc(NC(=O)C(=O)NCCCn2ccnc2)cc1	Autofluor counter 19499
CN(C)S(=O)(=O)c1ccc(C(=O)NNC(=O)C2COc3ccccc3O2)cc1 (stereo unspecified)	none
COCCN(CCOC)C(=O)c1c[nH]c2ccc(S(=O)(=O)N(C)c3ccc(F)cc3)cc2c1=O	Autofluor counter 18595
COc1ccc(-c2cc(C(=O)N3CCc4ccccc4C3)no2)cc1OC	Autofluor counter 21095
O=C(CCc1ccccc1)NC(=S)Nc1cc(C(F)(F)F)ccc1N1CCOCC1	Autofluor counter 19113
c1ccc(-c2ccc(CN3CCN(c4ncccn4)CC3)cc2)cc1	Autofluor counter 16137
O=C(Nc1ccc(C(F)(F)F)cc1)C1CCCN1S(=O)(=O)c1cccc2cccnc12 (stereo unspecified)	Autofluor counter 16378
CCNC(=O)C1(C)CCN1CCC(=O)c1ccc(C)cc1 (stereo unspecified)	none (no result: BJeLR lethal)
Cc1ccc2cc(C(c3nnnn3Cc3ccccc3)N3CCc4ccccc43)c(=O)[nH]c2c1C (stereo unspecified)	Autofluor counter 20150
O=C1C(c2ccc(F)cc2)N(Cc2ccc3c(c2)OCO3)C(=O)CN1C1CCCCC1 (stereo unspecified)	Autofluor counter 20863
Cc1cccc(C)c1-n1nnnc1C(c1cc2ccccc2o1)N1CCN(C/C=C/c2ccccc2)CC1 (stereo unspecified)	none (no result: BJeLR lethal)
CCCCCn1c(SCC(=O)OCC)nc2cc(C(=O)NCc3ccco3)ccc2c1=O	Autofluor counter 21498
COC(=O)[C@@H](NC(=O)NCCC1=CCCCC1)C(C)C	BoNT F protease inconclusive, BoNT A protease inconclusive
CSc1ccccc1C(=O)Nc1ccccc1C	none
COc1ccccc1N1CCN(C(=O)C(C)N(c2ccccc2)S(C)(=O)=O)CC1 (stereo unspecified)	Autofluor counter 21669, BoNT A protease inconclusive
Cc1nnc(SCC(=O)Nc2cccc(Br)c2)s1	none (no result: BJeLR lethal)
Clc1ccc(CSc2ccc(-c3ccccn3)nn2)cc1	none
O=c1cc(N2CCN(c3ccccc3)CC2)[nH]c(=O)n1-c1ccccc1Cl	Autofluor counter 21259
CCCn1cnc2cc(NCc3ccccn3)ccc21	none
CSc1ncccc1C(=O)N(C)CC(=O)Nc1cccc(F)c1	none (no result: Autofluor counter, Anthrax LF prot, BoNT F protease, BoNT A protease)
Cc1ccc(-n2c(C)cc(/C=N/NC(=O)c3ccncc3)c2C)c(C)c1	Autofluor counter 22871
COc1cc(/C=C2\SC(=S)N(CCC(=O)Nc3ccccn3)C2=O)cc(OC)c1OC	none
Cc1c(C#N)c2ncnc(-c3ccccc3)c2n1-c1ccccc1	Autofluor counter 23956
CCCn1c(O)c(/C=C2\C=NN=C2c2ccccc2)sc1=S	Autofluor counter 25085
O=C(NCC1CCCO1)c1ccc2c(=O)n(Cc3ccco3)c(SCC(=O)N3CCCC3)nc2c1 (stereo unspecified)	none
O=C(NC1CCCCC1)C(c1cccnc1)N(C(=O)CCl)c1ccc(F)cc1 (stereo unspecified)	none
